The record followed here is PubChem BioAssay.

For assay [1], the system named is Plasmodium falciparum Sir2 (PF13_0152, Sir2A). Nature of the assay: Plasmodium falciparum Sir2A binding compounds – biochemical, small-molecule microarray, 635 nm fluorescence, primary screen (AID 1098).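 Further: score merges spot fluorescence intensity with its signal-to-noise ratio.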 As to conditions: fluorescence 635 nm, higher = more signal.
A short description of assay [2]: probe aDKK1 binding to arrayed compounds – biochemical, biotinylated probe, 635/667 nm fluorescence, primary screen (AID 1099).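 Further: score merges 667nm spot fluorescence with signal to noise across triplicate slides.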 The following applies: small-molecule microarray, higher = more signal.
Assay [3] is described as follows: probe aCHRDL2 binding to arrayed compounds – biochemical, biotinylated probe, 635/667 nm fluorescence, primary screen (AID 1100). As to conditions: small-molecule microarray, higher = more signal.
Assay [4] can be described thus: change in splice reporter luminescence, either direction, cell-based, HEK293, spliceosome inhibition project, primary screen (AID 1101).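 Further: HEK293 cells carrying a splicing-competent luciferase reporter gene; test concentration not given here.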 The following applies: HEK293 splicing luciferase reporter, 24 h, higher = more signal, called active from +8 up or from −8 down. (Reporter assays use an easily measured gene product as a stand-in for the process of interest.)
The target of assay [5] is Fibroblast growth factor 10 (Homo sapiens) (UniProt O15520). Nature of the assay: compounds binding fibroblast growth factor 10 – biochemical, small-molecule microarray, 635 nm fluorescence, primary screen (AID 1102). As to conditions: FGF10 binding, fluorescence 635 nm, higher = more signal.
Sequence of Fibroblast growth factor 10 (Homo sapiens) (O15520 whole entry, looked up): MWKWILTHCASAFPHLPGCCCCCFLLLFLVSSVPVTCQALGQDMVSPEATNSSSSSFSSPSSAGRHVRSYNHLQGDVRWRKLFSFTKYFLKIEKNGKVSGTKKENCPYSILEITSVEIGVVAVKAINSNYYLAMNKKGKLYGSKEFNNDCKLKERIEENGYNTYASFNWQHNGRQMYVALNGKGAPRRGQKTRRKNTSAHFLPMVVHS
Assay [6] deals with glycogen synthase kinase-3 (GSK3A per assay name; protocol says GSK3B). Nature of the assay: compounds binding glycogen synthase kinase-3 – biochemical, small-molecule microarray, 635 nm fluorescence, GSK3A, primary screen (AID 1103). Further: the record names both GSK3A and GSK3B. The following applies: fluorescence 635 nm, higher = more signal.
The target in assay [7] is Epidermal growth factor receptor (Homo sapiens) (UniProt P00533). Nature of the assay: compounds binding epidermal growth factor receptor – biochemical, small-molecule microarray, 635 nm fluorescence, primary screen (AID 1104).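 Further: score merges 667 nm emission intensity with spot signal to noise over triplicate slides.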 As to conditions: EGFR binding, higher = more signal.
Sequence of Epidermal growth factor receptor (Homo sapiens) (P00533 whole entry, looked up): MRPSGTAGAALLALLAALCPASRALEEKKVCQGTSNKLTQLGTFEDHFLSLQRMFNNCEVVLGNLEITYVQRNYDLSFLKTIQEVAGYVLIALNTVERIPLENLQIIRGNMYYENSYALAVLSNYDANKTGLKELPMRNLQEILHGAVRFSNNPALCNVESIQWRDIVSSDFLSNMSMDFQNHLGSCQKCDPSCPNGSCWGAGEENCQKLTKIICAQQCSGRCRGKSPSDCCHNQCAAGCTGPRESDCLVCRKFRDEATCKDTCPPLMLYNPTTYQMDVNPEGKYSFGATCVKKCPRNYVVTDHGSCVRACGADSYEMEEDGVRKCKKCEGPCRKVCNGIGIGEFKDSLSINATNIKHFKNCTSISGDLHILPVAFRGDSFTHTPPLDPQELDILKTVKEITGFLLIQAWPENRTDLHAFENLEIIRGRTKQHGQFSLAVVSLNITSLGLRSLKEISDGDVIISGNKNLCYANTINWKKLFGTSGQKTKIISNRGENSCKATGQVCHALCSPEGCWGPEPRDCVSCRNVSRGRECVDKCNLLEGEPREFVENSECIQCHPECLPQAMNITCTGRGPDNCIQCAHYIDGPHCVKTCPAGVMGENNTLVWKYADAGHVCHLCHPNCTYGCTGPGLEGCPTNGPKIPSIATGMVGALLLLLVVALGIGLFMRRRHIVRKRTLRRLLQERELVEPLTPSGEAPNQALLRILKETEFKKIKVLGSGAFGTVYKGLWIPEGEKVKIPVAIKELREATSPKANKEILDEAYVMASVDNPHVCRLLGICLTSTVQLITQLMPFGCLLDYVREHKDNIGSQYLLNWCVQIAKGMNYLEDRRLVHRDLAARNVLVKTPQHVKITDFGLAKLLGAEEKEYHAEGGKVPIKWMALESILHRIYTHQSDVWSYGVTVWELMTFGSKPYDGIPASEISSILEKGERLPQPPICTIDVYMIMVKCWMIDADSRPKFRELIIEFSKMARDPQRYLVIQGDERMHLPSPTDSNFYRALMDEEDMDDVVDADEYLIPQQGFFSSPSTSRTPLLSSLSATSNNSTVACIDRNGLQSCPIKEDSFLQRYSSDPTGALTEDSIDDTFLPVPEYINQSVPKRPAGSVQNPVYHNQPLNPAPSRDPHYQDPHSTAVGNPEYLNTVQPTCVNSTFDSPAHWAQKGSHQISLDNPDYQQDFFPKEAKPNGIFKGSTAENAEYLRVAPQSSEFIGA
Assay [8] concerns the target Follistatin-related protein 3 (Homo sapiens) (UniProt O95633). Nature of the assay: compounds binding follistatin-related protein 3 – biochemical, small-molecule microarray, 635 nm fluorescence, primary screen (AID 1105).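 Further: score merges emission near 667 nm and signal to noise per printed spot across three slides.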 The following applies: FSTL3 binding, higher = more signal.
The target in assay [9] is Dickkopf-related protein 1 (Homo sapiens) (UniProt O94907). The experiment in a line: small molecules binding DKK1 protein – biochemical, small-molecule microarray, 635 nm fluorescence scan, primary screen (AID 1106).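 Further: score merges emission near 667 nm with signal to noise over three replicate slides.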 The following applies: higher = more signal.
Sequence of Dickkopf-related protein 1 (Homo sapiens) (O94907 whole entry, looked up): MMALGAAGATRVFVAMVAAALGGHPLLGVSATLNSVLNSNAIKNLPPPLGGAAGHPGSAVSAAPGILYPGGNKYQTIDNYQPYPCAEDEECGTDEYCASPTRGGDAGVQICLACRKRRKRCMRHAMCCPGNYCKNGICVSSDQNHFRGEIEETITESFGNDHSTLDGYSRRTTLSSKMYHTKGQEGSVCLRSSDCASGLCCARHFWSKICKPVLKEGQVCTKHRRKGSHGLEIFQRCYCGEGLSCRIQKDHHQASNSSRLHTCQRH
The test system of assay [10] is Inhibin beta A chain (activin A). Nature of the assay: small molecules binding activin A – biochemical, small-molecule microarray, 635 nm fluorescence scan, primary screen (AID 1107).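 Further: mouse activin A protein probed at 4.33 µg/mL on printed slides; score merges bound-protein fluorescence near 667 nm with spot signal-to-noise.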 The following applies: INHBA, higher = more signal.
Assay [11] has as its system Human papillomavirus type 1a protein E7 (residues 44-93). Nature of the assay: small molecules binding HPV E7 44-93 – biochemical, small-molecule microarray, residues 44-93, 635 nm fluorescence, primary screen (AID 1108).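 Further: E7 fragment applied at 1 µg/mL in TBST for 1 h at 4 C; score combines spot fluorescence with its signal to noise ratio.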 As to conditions: fluorescence 635 nm, higher = more signal.
Assay [12] in a line: hepatitis C replication reporter changes, two-sided – Huh7 cells, luciferase reporter, HCV replication inhibitor project, primary screen (AID 1109).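 Further: huh7 hepatoma cells harbouring a luciferase neomycin HCV replicon reporter; luciferase luminescence as measure of HCV replicon replication; test concentration not given here.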 As to conditions: Huh7 HCV replicon luciferase reporter, 48 h; higher = more signal.
Assay [13] addresses Left-right determination factor 2 (Homo sapiens) (UniProt O00292). Nature of the assay: small molecules binding LEFTY2 protein – biochemical, small-molecule microarray, 635 nm fluorescence scan, primary screen (AID 1110). The following applies: higher = more signal.
For assay [14], the target named is Calmodulin-1 (Homo sapiens) (UniProt P0DP23). Nature of the assay: small molecules binding calmodulin-1 with EGTA – biochemical, small-molecule microarray, Cy5-labelled CALM1, profiling panel (AID 1111).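 Further: labelled calmodulin applied in Tris saline Tween buffer holding calcium plus EGTA and DTT.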 As to conditions: Cy5-CALM1 binding fluorescence, higher = more signal.
For assay [15] the target is unchanged. The experiment in a line: small molecules binding Ca-loaded calmodulin-1 – biochemical, small-molecule microarray, Cy5-labelled CALM1, plus calcium, artefact control for SMM control-protein annotation, profiling panel (AID 1112).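 Further: score merges spot fluorescence with signal to noise from triplicate slides.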 As to conditions: Cy5-CALM1 binding fluorescence, higher = more signal.
Assay [16] in a line: probe aWnt5a binding to arrayed compounds – biochemical, biotinylated probe, 635/667 nm fluorescence, primary screen (AID 1113).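 Further: score merges 667 nm fluorescence intensity with signal-to-noise per printed feature.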 As to conditions: small-molecule microarray, higher = more signal.
A short description of assay [17]: probe aShh binding to arrayed compounds – biochemical, biotinylated probe, 635/667 nm fluorescence, primary screen (AID 1114).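 Further: probe is biotin-labelled aShh protein from a stem cell growth factor screen; measures binding of labelled protein to compounds printed on the slide; score merges feature fluorescence at 667 nm with signal-to-noise.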 The following applies: small-molecule microarray, higher = more signal.
Assay [18] can be described thus: probe aNog binding to arrayed compounds – biochemical, biotinylated probe, 635/667 nm fluorescence, primary screen (AID 1115).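 Further: probe is biotinylated aNog protein used at 0.15 µg/mL for 1 h at 4 C; z-score combines 667 nm fluorescence of each spot with its signal to noise.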 The following applies: small-molecule microarray, higher = more signal.
The target in assay [19] is Torsin-1A-interacting protein 1 (Homo sapiens) (UniProt Q5JTV8). Nature of the assay: compound microarray binding of lysate hLAP1 – cell lysate, small-molecule microarray, COS7 lysate, 635/667 nm fluorescence, primary screen (AID 1116). The following applies: 635 nm fluorescence, higher = more signal.
Sequence of Torsin-1A-interacting protein 1 (Homo sapiens) (Q5JTV8 whole entry, looked up): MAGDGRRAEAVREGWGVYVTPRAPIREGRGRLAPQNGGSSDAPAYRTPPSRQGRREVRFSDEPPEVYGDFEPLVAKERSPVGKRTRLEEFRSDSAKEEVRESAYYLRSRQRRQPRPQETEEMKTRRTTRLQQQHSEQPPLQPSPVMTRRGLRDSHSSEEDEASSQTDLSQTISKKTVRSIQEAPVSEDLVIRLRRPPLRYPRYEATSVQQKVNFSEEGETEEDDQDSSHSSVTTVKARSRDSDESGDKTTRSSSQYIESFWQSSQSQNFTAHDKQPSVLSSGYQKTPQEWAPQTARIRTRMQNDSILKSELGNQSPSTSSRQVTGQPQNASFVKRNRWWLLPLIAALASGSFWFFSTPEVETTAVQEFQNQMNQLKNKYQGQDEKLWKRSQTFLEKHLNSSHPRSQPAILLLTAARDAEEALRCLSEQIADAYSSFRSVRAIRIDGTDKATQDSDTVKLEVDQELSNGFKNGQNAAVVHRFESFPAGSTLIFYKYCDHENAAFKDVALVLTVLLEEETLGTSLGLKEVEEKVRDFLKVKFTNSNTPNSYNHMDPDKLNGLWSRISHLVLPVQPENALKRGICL
Assay [20] has as its target Alpha-bungarotoxin (Bungarus multicinctus) (UniProt P60615). The experiment in a line: compounds binding labelled alpha-BTX control protein – biochemical, small-molecule microarray, Alexa647 label, 635/667 nm fluorescence, artefact control for SMM control protein annotation, profiling panel (AID 1117). As to conditions: alpha-BTX-A647 binding fluorescence, higher = more signal.

Activity calls are given as the source filed them.

Sequence of Left-right determination factor 2 (Homo sapiens) (O00292 whole entry, looked up): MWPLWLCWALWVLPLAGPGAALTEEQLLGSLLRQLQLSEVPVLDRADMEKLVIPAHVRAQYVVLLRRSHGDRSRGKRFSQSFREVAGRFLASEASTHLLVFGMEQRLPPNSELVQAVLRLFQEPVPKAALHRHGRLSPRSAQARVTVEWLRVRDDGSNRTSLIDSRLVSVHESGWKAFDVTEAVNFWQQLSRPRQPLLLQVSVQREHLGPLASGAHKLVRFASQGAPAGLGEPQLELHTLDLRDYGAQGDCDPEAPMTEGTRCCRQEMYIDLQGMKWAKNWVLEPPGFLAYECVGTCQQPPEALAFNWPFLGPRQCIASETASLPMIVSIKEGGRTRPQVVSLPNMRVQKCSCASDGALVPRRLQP
Sequence of Follistatin-related protein 3 (Homo sapiens) (O95633 whole entry, looked up): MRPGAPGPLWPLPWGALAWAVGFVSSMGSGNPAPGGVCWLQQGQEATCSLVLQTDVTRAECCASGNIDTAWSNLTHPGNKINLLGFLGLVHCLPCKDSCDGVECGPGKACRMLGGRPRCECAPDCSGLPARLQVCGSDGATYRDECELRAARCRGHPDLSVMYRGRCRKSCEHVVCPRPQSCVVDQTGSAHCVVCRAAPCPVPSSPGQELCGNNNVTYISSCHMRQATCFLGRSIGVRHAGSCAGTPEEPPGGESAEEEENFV
Sequence of Alpha-bungarotoxin (Bungarus multicinctus) (P60615 whole entry, looked up): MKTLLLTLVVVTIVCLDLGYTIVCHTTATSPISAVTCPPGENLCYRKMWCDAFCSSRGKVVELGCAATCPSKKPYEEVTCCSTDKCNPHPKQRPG

Turning to `COCCOC(=O)N1C(=O)[C@@]2(c3cc(C#CC4=CCCCC4)ccc31)[C@H](C(=O)NC[C@H](O)c1ccccc1)[C@H]1C(=O)O[C@H](c3ccccc3)[C@H](c3ccccc3)N1[C@@H]2c1ccc(O)cc1`, the composite z-score in assay [1] is 1.14; in assay [2], 0.298; in assay [3], 0.124; in [5], 1.22; in [6], 1.3; in assay [7], 0.663. Also, the composite z-score worked out at 1.41 in [8]; 1.06 in assay [9]; 1.01 in assay [10]; 1.38 in assay [11]; 0.693 in assay [13]; 1.1 in assay [14]. Further, the composite z-score in [15] was 0.274; in assay [16] it was -0.163; in [17] it was -0.0055; in [18], 0.996; in assay [19], 0.949; in [20], 1.13. Further, the z-score in assay [4] was -1.06 (inactive); in [12], -1.84.

Turning to `COc1cc(CO)ccc1OC(C)=O`, the composite z-score in [1] was 0.144; in assay [2], -0.082; in assay [3], -0.526; in [5] it was 0.171; in assay [6], 0.536; in [7], 0.558. The composite z-score in assay [8] was 0.516; in assay [9], 0.668; in assay [10], 0.167; in assay [11], 0.464; in assay [13] it was 0.388; in assay [14], 0.0543. Further, the composite z-score in assay [15] was -0.267; in [16], 0.127; in assay [17], 0.0815; in assay [18], -0.0615; in assay [19], 0.47; in [20], 0.298. Also, the z-score was -0.749 (inactive) in assay [4] and -0.147 in assay [12].

In the case of `CC(C)N1C(=O)[C@@]2(c3ccc([N+](=O)[O-])cc3)CC(=O)N(CC34CC5CC(CC(C5)C3)C4)[C@@H]2c2ccc(CO)cc21`, the composite z-score is -0.732 in [1]; -0.0981 in assay [2]; 0.226 in assay [3]; -0.51 in assay [5]; -0.829 in assay [6]; -1.81 in assay [7]. In addition, the composite z-score in assay [8] was -0.603; in assay [9], -0.734; in assay [10], 0.0207; in assay [11] it was -1.28; in assay [13] it was -1.36; in [14] it was -0.251. Further, the composite z-score is 0.134 in assay [15]; -0.316 in assay [16]; -0.208 in [17]; 0.705 in assay [18]; -0.742 in [19]; -0.12 in assay [20]. Also, the z-score in assay [4] is 0.477 (inactive); in [12], -1.21.

In the case of `COc1ccc(C#Cc2ccc3c(c2)[C@]2(C(=O)N3)[C@H](c3ccc(O)cc3)N3[C@H](c4ccccc4)[C@H](c4ccccc4)OC(=O)[C@H]3[C@@H]2C(=O)N2CCCCCCC2)cc1`, the composite z-score is 1.39 in assay [1]; 2.69 in assay [2]; 1.52 in [3]; 1.22 in [5]; 1.33 in assay [6]; 1.18 in assay [7]. For the same molecule, the composite z-score in assay [8] was 1.61; in assay [9], 1.61; in [10] it was 1.78; in assay [11] it was 1.33; in assay [13], 1.07; in assay [14] it was 2.7. Further, the composite z-score in [15] stood at 1.41; in assay [16], 0.754; in [17], 2.15; in assay [18] it was 2.75; in assay [19], 4.61; in assay [20], 1.83. Moreover, the figures for the z-score in assay [4] and in assay [12] were -0.844 (inactive) and -1.01, respectively.

On to `[N-]=[N+]=NCc1ccccc1C[C@]1(C(=O)O)N=C(c2ccc(OCCCO)cc2)O[C@H]1c1ccccc1CN=[N+]=[N-]`, for which the composite z-score in assay [1] is 1.07; in assay [2] it was 0.804; in assay [3] it was 1.01; in assay [5] it was 0.126; in [6], 0.421; in [7], -0.125. The composite z-score in assay [8] was 0.541; in assay [9], -0.742; in assay [10] it was 0.458; in assay [11], 1.43; in [13], -0.524; in assay [14], 1.74. Moreover, the composite z-score in assay [15] was 0.411; in assay [16], -0.0792; in assay [17] it was -0.0146; in assay [18], 1.16; in assay [19], 0.978; in assay [20], 1.68. Moreover, the z-score was -1.17 (inactive) in [4] and -1.21 in assay [12].
